# Source: PubChem BioAssay
# The full list was thinned out, with hits kept by preference.
# HDAC3 inhib – human HDAC3 inhibition; inhibition, % at 8.3 µM; recombinant HDAC3, fluorogenic peptide/trypsin coupled, fluorescence; hit rate 0.15% among 320,000; O15379; AID 2718; in the data active means inhibition above about 26%, passing the limit was not always enough; inconclusive means no clear call, values can overlap the other calls
# ALR H2O2 inh – blocks human ALR sulfhydryl oxidase activity | inhibition, % (concentration not given with the values) | purified ALR, DTT oxidation, H2O2 HRP-luminol luminescence | P55789 | hit rate 3.8% among 290,000;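 active means mean replicate inhibition above about 79%, with every replicate also reaching it, limit read from the data; inconclusive means only one of the two criteria met; inactive means mean below limit and not every replicate reaching it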
# NPR1 activator – GC-A (human) enzyme activation | P16066 | activation, % at 10 µM | HEK293 GC-A cells, cGMP TR-FRET, EC30 ANP; 0% at EC30 ANP, 100% saturating ANP | hit rate 0.14% among 370,000 | AID 1671463; in the data active means activation above about 40%
# NPR2 activator – GC-B (human) receptor activation. HEK293-GC-B cells, CNP EC30, cGMP TR-FRET; 0% at EC30 CNP, 100% saturating CNP. activation, % at 10 µM. hit rate 0.11% among 370,000. AID 1920062;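 active means activation at 10 µM reaching about 35% in either raw or pattern-adjusted values, limit read from the data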
# Numbers without * were called inactive; ? = inconclusive; · = not tested or not shown.
SMILES,HDAC3 inhib,ALR H2O2 inh,NPR1 activator,NPR2 activator
COc1ccccc1C(NC(C)=O)c1c(O)ccc2ccc(O)cc12 (stereo not given),-7.2,94.5*,2.7,-0.3
COc1ccccc1S(=O)(=O)Cc1ccc(C(=O)N2CCCC2)o1,-7.0,93.4*,1.1,-4.2
Cc1ccc(NC(=O)Nc2ccc3c(c2)nnn3C)cc1C,-8.1,-0.9,-3.3,-2.9
CN(C)c1ccc(C2CC(=O)C=C(Nc3ccccc3N)C2)cc1 (stereo not given),2.2,57.0,-5.2,-2.6
O=C(OCc1ccccc1)N1C=CC2CC1c1c(Cl)cccc12 (stereo not given),·,·,-3.7,-1.3
CC1=CC(C)(C)N2C(=O)C(=Nc3ccc(O)cc3)c3cccc1c32,2.4,96.9*,-2.3,-6.2
C/C(CC(=O)Nc1ccc(N(C)C)cc1)=N\NC(=O)c1ccc([N+](=O)[O-])cc1,-1.8,94.9*,-4.5,-4.9
Cc1ccn2c(=O)nc(SCC(=O)Nc3ccc4c(c3)OCO4)nc2c1,4.9,?,-3.5,-5.1
O=C(CC(Sc1ccc(Br)cc1)C(=O)O)c1ccc(Br)cc1 (stereo not given),7.9,·,·,·
COc1cc(NC(=O)c2ccc3c(SCC(=O)O)c4c(nc3c2)CCC4)cc(OC)c1OC,5.0,-4.7,-2.8,-5.0
O=C(Nc1ccccc1)c1nnsc1S(=O)c1ccc(Cl)cc1 (stereo not given),5.7,98.3*,38.9,9.3
O=C(OCC(=O)N1CCN(c2ccccc2)CC1)c1ccc2ccccc2n1,-4.8,97.4*,-0.5,-2.1
Cc1ccc(NC(=O)CN(c2ccc3c(c2)OCO3)S(=O)(=O)c2c(C)n[nH]c2C)cc1,-0.6,90.4*,-5.0,-10.5
Nc1nc(CN2CCN(c3cccc(Cl)c3)CC2)nc(N2CCCc3ccccc32)n1,-2.3,-0.2,-6.6,0.2
Cc1nnc(SCc2nc3sc4c(c3c(=O)[nH]2)CCCC4)[nH]c1=O,0.1,98.4*,-2.9,0.4
COC(=O)[C@]12C[C@H](CC(=O)NCCCN3CCCC3=O)C(=O)N(Cc3ccc(Cl)cc3Cl)C1=C[C@H](C(C)C)O[C@@H]2C1CC1,·,·,-16.3,-10.0
COc1ccccc1NC(=O)CSc1nc(O)cc(=O)n1C,-3.0,98.8*,2.6,-0.3
CCc1ccc(C(=O)CSc2nc(N)cc(=O)[nH]2)cc1,0.4,·,2.0,-5.6
CCN(CC)CCCN(C(=O)c1ccc(Br)cc1)c1nc(-c2ccc(OC)cc2)cs1,-4.6,-12.4,-38.2,-5.2
CC(C)C[C@H](NC(=O)N1CCn2c1nc1ccccc12)C(=O)NCc1ccccc1,-1.3,-1.8,-9.5,-9.1
CCOC(=O)CSc1nc2cc(OC)ccc2cc1C#N,-5.4,·,-16.6,-9.2
Cc1ccc(NN=C2c3ccccc3-c3ccccc32)cc1,-4.8,89.0*,-3.1,-4.3
CCCCCOc1ccc(C2C(C(=O)c3ccc(C)o3)=C(O)C(=O)N2c2cc(C)on2)cc1 (stereo not given),0.9,98.1*,9.8,-0.5
COc1cc(N=C2C(=O)N3c4c(cccc42)C(C)=CC3(C)C)cc(OC)c1,-1.8,23.9,-7.7,-1.4
COCCCN1CN(S(=O)(=O)c2ccc(C)cc2C)c2nc3ccccc3nc21,1.1,-10.1,-1.8,-1.7
SMILES,HDAC3 inhib,ALR H2O2 inh,NPR1 activator,NPR2 activator
CN(N=Nc1nc[nH]c1C(=O)NN)C1CCCCC1,·,·,-4.3,-7.0
COc1cc(C(=S)N(C)C)ccc1O,4.3,92.1*,-4.0,-6.0
O=C(C1CCCC1)N1CCN=C1SCc1cccc([N+](=O)[O-])c1,-1.5,99.2*,-2.1,-10.2
O=C(O)c1ccc(N/N=C/C2=C(N3CCOCC3)C(=C\c3ccccc3)/CC2)cc1,4.9,97.0*,0.8,-0.6
Cc1nc(-c2cccc(N)c2)cs1,-8.8,98.6*,-3.8,-2.4
O=C(Nc1ccc(NC(=O)c2ccco2)cc1)c1ccco1,22.3,-14.0,-3.1,-0.4
CN1CCCCC(NC(=O)c2ccc(F)cc2)C1=O (stereo not given),·,·,0.8,-0.4
Cc1cccc(OCC(=O)N/N=C/c2ccc(N(C)C)cc2)c1,-2.8,98.4*,-2.6,0.9
CCn1cnc2sc(C(=O)N3CCN(c4ccc(OC)cc4)CC3)c(C)c2c1=O,2.7,80.8*,1.0,0.2
CSc1nnc(-c2cc3c(s2)-c2ccccc2CC3)o1,-28.1,-10.2,-3.1,-18.4
CC(=O)c1ccc(NC(=S)Nc2ccc(N3CCOCC3)cc2)cc1,4.5,?,4.4,-0.9
CC(=O)Nc1ccc(SCCN2CC[C@@H](C)CCC2=O)cc1,-3.2,98.8*,-0.9,6.3
NC(=O)CSc1nnc(-c2cc(-c3ccc(Cl)cc3)nc3ccccc23)o1,-2.8,-5.8,2.7,-8.1
Clc1ccc(OCCOCCNCc2ccccc2)cc1Cl,-2.7,-4.2,-17.3,-4.9
CC1(C)CC(=O)C(C(C2=C(O)CC(C)(C)CC2=O)c2ccc(O)c([N+](=O)[O-])c2)=C(O)C1,?,97.4*,5.1,-1.5
O=C(C1CCN(S(=O)(=O)c2cccc3cccnc23)CC1)N1CCCCC1,-6.3,-3.1,-0.2,-4.5
COc1ccc(-c2nc(CS(=O)CC(=O)NCC3CCCO3)c(C)o2)cc1 (stereo not given),·,98.4*,-1.9,-6.0
CCN(CC)S(=O)(=O)c1ccc(C(=O)Nc2nnc(CSC)o2)cc1,-7.0,91.0*,-1.8,-7.7
Cc1ccc(-n2c(N)c(C(=O)N3CCN(C)CC3)sc2=S)cc1,11.2,3.2,6.9,5.3
CN(Cc1ccc(OC(F)F)cc1)C(=O)C1CCN(S(=O)(=O)c2ccc3c(c2)OCCO3)CC1,13.4,-4.4,-2.5,-1.5
CCCc1ccc(-c2cc(C(=O)Nc3ccc([N+](=O)[O-])cn3)c3ccccc3n2)cc1,-1.6,·,-0.4,-1.6
CCCCCOCC1CC(C/C(C)=N/Nc2nc(-c3ccccc3)cs2)C(=O)O1 (stereo not given),-1.2,96.0*,5.2,6.4
Cc1cc(C)nc(N/N=C/c2ccc(N3CCOCC3)cc2)n1,-3.0,97.3*,-7.5,-1.3
CCn1c(CSc2nccn2C)nc2cc(C(=O)O)ccc21,-1.6,97.8*,·,·
CC(C)NC(=O)COc1nncc2ccccc12,-2.1,99.9*,1.3,0.9
SMILES,HDAC3 inhib,ALR H2O2 inh,NPR1 activator,NPR2 activator
COc1ccccc1NC(=O)CSC1=NC(=O)C(Cc2ccccc2)C(=O)N1 (stereo not given),0.0,98.8*,-2.4,7.7
CCn1c(CN2CCOCC2)nnc1SCC(=O)Nc1ccc(C(C)=O)cc1,2.1,-2.1,2.2,6.6
CCOc1cc(NC2CS(=O)(=O)CC2O)c(OCC)cc1NC(=O)c1ccccc1 (stereo not given),0.1,88.7*,-4.9,-8.9
COc1ccc(NC(=O)CSc2nc3nc(C)cc(C)c3c(=O)[nH]2)cc1OC,1.8,54.3,4.2,0.4
CCn1c(SCC(=O)Nc2cccc(F)c2)nc2c(c1=O)SC(C)C2 (stereo not given),0.8,·,-3.8,-4.6
CC1(C)CC(=O)C=C(c2cn[nH]n2)C1,·,·,0.9,-4.4
Cc1cc(OCC(=O)NNC(=S)NC(=O)c2ccc(Br)o2)ccc1Cl,2.3,87.9*,1.1,4.8
